According to PubChem BioAssay (NCATS):
Results filed as inconclusive are left out. Unmarked numbers belong to inactive results. Calls of active or inactive are those of the source. The call rests on the fitted dose curve; in most records, active means well fitted curve in either direction with a large enough effect (not every such curve was filed as active); inconclusive means small, poorly fitted or top-dose-only effect, or another doubt; inactive means flat fitted curve, though single readings scatter.

test: NFAT Signaling Pathway (AID 444); conditions: Jurkat NFAT-bla M1, carbachol, beta-lactamase ratio, 5 h; at 17.2 µM (top of the series) unless noted;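 further: carbachol stimulus at about its EC50 of 1 µM final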
Method in brief: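 Jurkat cells with NFAT-driven β-lactamase reporter and co-expressed M1 receptor, stimulated with carbachol (final 1 uM, ~EC50), compound titration, 5 h at 37 °C. CCF4 loaded 1 h at RT; 460/530 nm ratio gave %activity and AC50.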
On the % scale 0 is the no-effect control and ±100 the full control effect.

Structure (SMILES)	activity change, negative = inhibition
CC(=NC1CCCC1)c1c(C)[nH]n(-c2nc3ccccc3s2)c1=O	-20.1%
Cc1ccc(-c2nnc(-c3ccccc3)o2)cc1Br	-13.3%
C[C@H](O)[C@@H]1C(=O)N2C(C(=O)O)=C(SCCN=CN)C[C@@H]12	-9.39%
Cc1ccc(OCc2nnc(NC(=O)c3ccco3)s2)c(C)c1	11.7%
CCOC(=O)C1CCN(c2nc3ccccc3nc2C(C#N)C(=O)OC(C)C)CC1 (stereo not given)	8.02%
COC(=O)[C@@H](NC(=O)c1cc(-c2ccccc2)nc2ccccc12)c1ccccc1	-7.43% [at 38 µM]
O=C(O)C1CC=CCC1C(=O)N1CCN(c2nc(-c3ccccc3)c3ccccc3n2)CC1 (stereo not given)	-12%
OC1(C2(O)CC(c3ccccc3)ON2)CCCCC1 (stereo not given)	-7.93%
COCCCNc1nc2c(c(=O)[nH]c(=O)n2C)n1CC(O)COc1ccccc1 (stereo not given)	16.9%
CN(C)C/C(Cl)=C(\Cl)c1ccccc1	-119% (active)
CC[C@]1(O)C[C@H]2CN(CCc3c([nH]c4ccccc34)[C@](C(=O)OC)(c3cc4c(cc3OC)N(C)[C@@H]3[C@](O)(C(=O)OC)[C@H](OC(C)=O)[C@]5(CC)C=CCN6CC[C@]43[C@@H]65)C2)C1	0.463% [at 38 µM]
CC1(C)Cc2c(C#N)c(OCC(=O)c3ccc(Cl)cc3)nc(-c3ccoc3)c2CO1	-4.81%
C=CCNc1nc(N2CCOCC2)c(C#N)c2c1CN(C)CC2	-4.25%
COc1ccc(OCC(O)Cn2c(Nc3cccc(C)c3)nc3c2c(=O)n(C)c(=O)n3C)cc1 (stereo not given)	8.48%
CCCCC(=O)c1c(C)cc(C)[nH]c1=O	4.24%
CSc1ccccc1NC(=O)c1c(Br)cnn1C	-10.8%
C=CCOC(=O)C1=C(C)NC(SCC(=O)N(CC)CC)=C(C#N)C1c1ccccc1 (stereo not given)	2.35%
Cc1nc(NCCN)c(C#N)c2c1COC(C)(C)C2	-1.13%
O=C(NC1(C(F)(F)F)C(=O)Nc2c1c(=O)[nH]c(=O)n2Cc1ccco1)C1CCCCC1 (stereo not given)	-10.2%
C=CCn1c(=S)[nH]c2nc3c(cc2c1=O)COC(C)(C)C3	5.11%

Structure (SMILES)	activity change, negative = inhibition
CN1CCc2cc(O)c(O)cc2[C@H](c2ccccc2)C1	-1.87% [at 38 µM]
COc1ccc(-c2nn3c(C4CCCCC4)nnc3s2)cc1OC	-3.44%
COc1ccc(C(=O)N/C(N)=N/c2nc3ccccc3o2)cc1	-19%
CCOC(=O)C1=C(C)N=C2SC(C)C(=O)N2C1c1ccc(C(=O)OC)cc1 (stereo not given)	-15.8%
O=C(/C=C\c1ccc(O)cc1)c1ccc(O)cc1O	-30% [at 38 µM]
CC1(C)Cc2c(c(-c3ccccc3)[nH]c(=O)c2C#N)CS1	2.27%
c1ccc(-c2nc(NCC3CCCO3)c3ccccc3n2)nc1 (stereo not given)	-27.7%
CCOC(=O)C1/C(=N\O)CC(C)(O)C(C(=O)OCC)C1c1ccc(OC)c(OC)c1 (stereo not given)	-0.404%
Cn1c2ccccc2c2nn(-c3ccccc3)c(=O)cc21	2.73%
COC(=O)c1sc(NC(=O)c2oc3ccccc3c2C)nc1C	-8%
FC(F)(F)c1cc(CO[C@@H]2CCCN[C@H]2c2ccccc2)cc(C(F)(F)F)c1	16.5% [at 38 µM]
Cc1cc(C)c(C#N)c(SCC(=O)N2CCN(Cc3ccccc3)CC2)n1	-24.4%
N#CC1=C(SCC(=O)c2ccc(Cl)cc2)NC2=C(C(=O)CCC2)C1c1ccco1 (stereo not given)	-22.4%
COc1ccc(NC(=O)CSC2=C(C#N)C(c3ccco3)C3=C(CCCC3=O)N2)c(OC)c1 (stereo not given)	-6.5%
CCCOc1ccccc1C(=O)NCCCC(=O)O	-4.04%
COc1cc([C@H]2c3cc4c(cc3[C@@H](O[C@H]3O[C@H]5CO[C@@H](C)O[C@H]5[C@@H](O)[C@@H]3O)[C@@H]3COC(=O)[C@H]23)OCO4)cc(OC)c1O	-0.949%
Cc1cc(C)c(-n2c(O)c(C=NCCN3CCOCC3)c(=O)[nH]c2=O)c(C)c1	7.98%
CCOC(=O)c1c(-c2cccs2)csc1NC(=O)c1ccncc1	27.6%
Nc1nnc(Cc2ccc(Cl)c(Cl)c2)s1	2.08%
CCCCCOc1ccc(Cl)cc1CN1CCOCC1	4.03%
